From PubChem BioAssay AID624330 (Southern Research Specialized Biocontainment Screening …, 2012)
Out of some 340,000 compounds screened, about 2,100 (0.62%) were called active.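 How the source made its calls: active means first-screen hits whose inhibition reached a set limit at any dose in the follow-up dose series; inconclusive means inhibition above the set first-screen limit but never retested; inactive means the rest.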 The list is a sample of the results. Potency and affinity values are given separately.

Molecular target: Rac GTPase-activating protein 1 (Homo sapiens) (UniProt Q9H0H5)
Sequence (Q9H0H5 whole entry, looked up): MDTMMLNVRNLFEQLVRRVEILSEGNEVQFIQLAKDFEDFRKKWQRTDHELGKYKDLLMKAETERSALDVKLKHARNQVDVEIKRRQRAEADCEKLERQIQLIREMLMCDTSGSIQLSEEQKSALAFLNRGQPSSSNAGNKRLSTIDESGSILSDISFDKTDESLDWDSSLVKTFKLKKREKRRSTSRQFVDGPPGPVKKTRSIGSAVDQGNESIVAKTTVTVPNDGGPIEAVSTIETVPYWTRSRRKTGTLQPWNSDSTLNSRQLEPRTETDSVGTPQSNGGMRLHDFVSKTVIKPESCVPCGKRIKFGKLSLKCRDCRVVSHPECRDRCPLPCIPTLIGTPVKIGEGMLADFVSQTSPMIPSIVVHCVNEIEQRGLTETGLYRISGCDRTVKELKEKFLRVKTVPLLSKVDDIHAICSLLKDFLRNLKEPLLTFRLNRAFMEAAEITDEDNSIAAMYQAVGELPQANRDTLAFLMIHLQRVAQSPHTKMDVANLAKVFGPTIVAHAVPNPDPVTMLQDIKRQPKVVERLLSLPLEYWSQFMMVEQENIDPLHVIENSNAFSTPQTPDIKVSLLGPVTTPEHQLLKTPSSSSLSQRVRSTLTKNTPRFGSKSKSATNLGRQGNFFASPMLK
Assay: blockers of MgcRacGAP-driven Rac1 GTP hydrolysis – biochemical, ADP Hunter fluorescence, primary and confirmatory, confirmation (AID 624330);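 further: fluorescence reports GDP produced by GAP-driven GTP hydrolysis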
Settings: MgcRacGAP-stimulated Rac1 GTP hydrolysis, at 30 µM, stronger effect = higher value, GST-tagged Rac1 F28L mutant substrate

inhibition, inactive:
CCOC(=O)c1sc(N2C(=O)C(O)=C(C(=O)c3ccco3)C2c2ccc(C)o2)nc1C (centres undefined) 12.2%
CN=C1S/C(=C\c2ccc(SC)cc2)C(=O)N1C 7.27%
CN=C1S/C(=C\c2ccc(Cl)cc2)C(=O)N1C 3.04%
O=C1COc2ccc(C(=O)COC(=O)Cc3ccc(Cl)cc3)cc2N1 9.6%
COc1ccc(C2NC(c3ccc(OC)c(OC)c3OC)C(C)C(=O)C2C)c(OC)c1OC (centres undefined) 1.64%
COc1ccccc1C1NC(c2ccccc2OC)C(C)C(=O)C1C (centres undefined) -2.35%
O=C(N/N=C/c1ccc(N2CCOCC2)c([N+](=O)[O-])c1)c1ccc(F)cc1 7.08%
CCOc1ccc(C=NNc2ccc(S(=O)(=O)Nc3ccccc3C(=O)O)cc2[N+](=O)[O-])cc1 15.4%
CC(=O)Nc1ccc(C=NNc2ccc(S(=O)(=O)Nc3ccccc3C(=O)O)cc2[N+](=O)[O-])cc1 15.7%
CCOc1ccc(C=NNc2ccc(S(=O)(=O)Nc3ccccc3C(=O)O)cc2[N+](=O)[O-])cc1OC 10%
O=C(O)c1ccccc1NS(=O)(=O)c1ccc(NN=Cc2ccc(F)cc2)c([N+](=O)[O-])c1 6.4%
CCOCCCNC(=O)c1cc2cc3cc(OC)ccc3nc2o1 11.9%
CCc1nc(SCC(=O)NNC(=O)c2ccc(OC)cc2)c2ccccc2n1 -0.86%
CN(Cc1ccccc1)C(=O)CCC1CCN(C(=O)c2ccccc2C(F)(F)F)CC1 -5.88%
COc1ccc(NC(=O)CS(=O)CC(=O)Nc2ccc(OC)c(OC)c2)cc1 (centres undefined) -4.61%
O=C(COC(=O)CC1CC2CCC1C2)Nc1ccc(Cl)c(S(=O)(=O)N2CCOCC2)c1 (centres undefined) 6.02%
CCN1CCN(C(=O)c2ccc(C)c(S(=O)(=O)Nc3cccc(C)c3)c2)CC1 3.11%
O=C(c1ccc(Cn2cc(Br)cn2)cc1)N1N=C(C(F)F)CC1(O)C(F)F (centres undefined) 0.1%
CCCc1nc(NCc2ccncc2)c2nnn(Cc3ccccc3F)c2n1 10.9%
COc1cc2c(cc1NC(=O)Nc1ccccc1)oc1ccccc12 -0.72%
COc1ccc(CNC(=O)Nc2cccc(C(F)(F)F)c2)cc1OC 6.37%
COc1cc2c(cc1NC(=O)Nc1cccc(C)c1)oc1ccccc12 9.41%
COc1cc2c(cc1NC(=O)Nc1ccc(C)cc1)oc1ccccc12 2.58%
COc1cccc(NC(=O)CN2C(=O)NC(C)(c3ccc(C)cc3)C2=O)c1 (centres undefined) 6.36%
COc1ccccc1Nc1nc(N)nc(CSc2nncn2C)n1 5.08%
CC(=O)c1ccc(NC(=O)CSc2nc(Nc3ccccc3)nc(N3CCOCC3)n2)cc1 8.08%
Cc1ccc(CNC(=O)C2CCCC2)cc1 6.2%
CCN(CC)c1ccc(CN2CCC(C(=O)NCc3ccc(C)cc3)CC2)cc1 36.2%
COc1ccc(CCNc2ccc(S(=O)(=O)N3CCN(C)CC3)cc2[N+](=O)[O-])cc1 1.77%
CC(/C=C1\N=C(SCc2ccccc2)SC1=O)=C\c1ccccc1 3%
C/C(=N/NC(=O)CNC(=O)/C=C/c1ccco1)c1ccc(Cl)cc1 18.5%
COc1ccc(/C(C)=N/NC(=O)CNC(=O)/C=C\c2ccco2)cc1 1.11%
COCCCN(CC(=O)Nc1ccc(N2CCOCC2)cc1)S(=O)(=O)c1ccccc1 5.72%
CC(C)Sc1nc2sc(-c3ccccc3)cc2c(=O)n1N 11.4%
C=CCn1c(SCC(=O)O)nnc1-c1ccccc1 -4.43%
CCn1c(SC(C)C)nnc1-c1c[nH]c2ccccc12 7.88%
C=CCn1c(SCC(N)=O)nnc1-c1ccccc1O 4.07%
CN(C)C(CNC(=O)C1CC(=O)N(Cc2ccccc2)C1)c1ccccc1 (centres undefined) 5.5%
CC(C)C[C@@]12C(=O)N(c3cccc(Cl)c3)C(=O)N1[C@H](c1ccc(Br)cc1)[C@@H]1C(=O)N(C(C)(C)C)C(=O)[C@@H]12 -10.5%
CCn1ccnc1CN(C)C(=O)CCc1nnc(CCCc2ccccc2)o1 -6.18%
CCCc1cc(-n2ccnc2)n2c(nc3ccccc32)c1C#N -0.61%
CCCc1cc(-n2cnc3ccccc32)n2c(nc3ccccc32)c1C#N 11%
COc1ccc(Br)c(C(=O)OCC(=O)NC2CCCCCC2)c1 8.08%
CCCCN1C(=O)C(CC(=O)NCCc2ccccn2)CC(C(=O)N2CCOCC2)=C1C (centres undefined) 11.8%
CN(c1ccc(C(=O)Nc2ccccc2C(F)(F)F)cc1)S(C)(=O)=O 5.77%
Cc1cc(C)n(C(=O)c2ccc(Cn3nc(C)c(Br)c3C)o2)n1 4.85%
Nc1c(C(=O)N2CCCCC2)sc(=S)n1-c1ccccc1 10.5%
Nc1c(C(=O)N2CCOCC2)sc(=S)n1-c1ccccc1 11.6%
NC(=O)c1ccccc1NC(=O)C1CCCO1 (centres undefined) 5.38%
C/C(O)=C(\C#N)c1nc2ccccc2[nH]1 6.3%
C/C(O)=C(/C#N)c1nc2ccccc2[nH]1 9.91%
CCc1cccc(C)c1NC(=O)CC(C)(C)CC(=O)O -15.4%
Cc1ccc(N/N=C(\C#N)C(N)=S)cc1C 14.2%
COc1ccc(CC(=O)Nc2cc(S(=O)(=O)N3CCOCC3)ccc2N2CCCC2)cc1 -0.25%
CCN(CC)S(=O)(=O)c1cccc(NC(=O)CN(C)C2CCCCC2)c1 -0.2%
CN(C)S(=O)(=O)c1cccc(NC(=O)CCCC2CCCCC2)c1 4.27%
CCN(CC)S(=O)(=O)c1ccc(NC(=O)CNC2CCCCC2)cc1 31.5%
Cc1ccc(NC(=O)CNCC2CCCCC2)cc1S(=O)(=O)N(C)C 28.9%
COc1ccc(S(=O)(=O)Nc2ccccc2C(=O)N2CCOCC2)cc1OC 3.41%
